The text below walks through data of PubChem BioAssay AID652062 (Broad Institute, 2013).

Structures are written as SMILES. The whole screen tested about 1,400 compounds, of which about 1,100 (79%) were called active.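 Rule for the calls: active = fitted half-maximal concentration of a falling signal no higher than twice the top valid dose in every test run; inconclusive = runs disagree, or flat partial inhibition, or poor fit; inactive = every run inactive: flat, wrong direction, or potency beyond limit.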 The set was probably picked from earlier hits. Not all results are given here. Measured potencies and affinities stand elsewhere.

A short description of the assay: inhibitors of clade B AD8 Env fusion, dose response, cell-based, cherry-pick (AID 652062). As to conditions: HeLa-AD8 Env / CEM-CCR5 cell fusion, luciferase; at 35 µM (top of the series) unless noted.
On to `Cc1onc(-c2ccccc2)c1C(=O)OCCOc1cccc(Cl)c1`, for which the activity change, negative = inhibition is -18.8%.
The same measure for `CC1(C)N=C(N)N=C(N)N1CCCCc1ccccc1`: 3.6%; for `CS(=O)(=O)N1CCN(c2ccccc2NC(=O)C(c2ccccc2)c2ccccc2)CC1`: 38.4%; for `O=C(O)C[C@@H]1CC[C@@H](NC(=O)c2ccncc2)[C@H](CO)O1`: 28.7%.
The value for `O=C(O)C[C@@H]1C=C[C@H](NC(=O)Nc2ccccc2)[C@H](CO)O1` was -16.5%; that for `O=C(O)C[C@@H]1C=C[C@@H](NC(=O)Nc2ccccc2)[C@H](CO)O1` was 11.3%.
The same measure for `Cc1cccc(C)c1N(CC(O)Cn1c2ccccc2c2ccccc21)S(C)(=O)=O` (stereo not given): 16%; for `Cc1ccc(-c2ccc3c(c2)O[C@@H](CN(C)Cc2cccnc2)[C@H](C)CN([C@H](C)CO)S3(=O)=O)cc1`: -56.7%.
As to `C[C@@H]1CN([C@H](C)CO)S(=O)(=O)c2ccc(-c3ccncc3)cc2O[C@@H]1CN(C)Cc1ccc(Oc2ccccc2)cc1`, the activity change, negative = inhibition came to 160%.
On to `COc1ccccc1C#Cc1ccc2c(c1)O[C@@H](CN(C)Cc1ccncc1)[C@H](C)CN([C@H](C)CO)S2(=O)=O`, for which the activity change, negative = inhibition was determined as 10.1% [at 16 µM].
Take `COc1ccccc1CN1C(=O)CN(C2CCCCCC2)C(=O)C1c1ccc(F)cc1` (stereo not given): the activity change, negative = inhibition was 20.3%.
As for `Cc1ccc(-n2nc3c(c2NC(=O)c2ccco2)CS(=O)C3)cc1` (stereo not given), the activity change, negative = inhibition was -28.9%.
The same measure for `COc1ccccc1CN(C)C(=O)CN1CCN(C(=O)c2cccs2)CC1`: -1.14%.
In the case of `O=C(C[C@@H]1C[C@H]2c3cc(NC(=O)NC4CCCCC4)ccc3O[C@H]2[C@@H](CO)O1)NCc1ccncc1`, the activity change, negative = inhibition was 17.5%.
The value for `O=C(C[C@@H]1C[C@H]2c3cc(NC(=O)C4CCOCC4)ccc3O[C@H]2[C@@H](CO)O1)NCc1ccccc1` was 37.3%.
Turning to `O=C(C[C@@H]1C[C@@H]2c3cc(NC(=O)C4CCC4)ccc3O[C@@H]2[C@@H](CO)O1)NCC(F)(F)F`, the activity change, negative = inhibition was determined as 37%.
For the compound `O=C(C[C@H]1C[C@@H]2c3cc(NC(=O)C4CCC4)ccc3O[C@@H]2[C@@H](CO)O1)NCC(F)(F)F`, the activity change, negative = inhibition is 7.19%.
As for `O=C(C[C@H]1C[C@@H]2c3cc(NC(=O)C4CCC4)ccc3O[C@@H]2[C@@H](CO)O1)NCc1ccc2c(c1)OCO2`, the activity change, negative = inhibition worked out at 25.6%.
`CN(C)C(=O)C[C@H]1C[C@@H]2c3cc(NC(=O)NC4CCCCC4)ccc3O[C@@H]2[C@H](CO)O1`: the activity change, negative = inhibition is -20.7%.
With `O=C(C[C@@H]1C[C@@H]2c3cc(NC(=O)C4CCC4)ccc3O[C@@H]2[C@@H](CO)O1)NCc1ccc2c(c1)OCO2`, the activity change, negative = inhibition is 48.6%.
Regarding `O=C(C[C@@H]1C[C@@H]2c3cc(NC(=O)C4CCOCC4)ccc3O[C@@H]2[C@H](CO)O1)NCCc1ccccc1`, the activity change, negative = inhibition was -21%.
Consider `O=C(C[C@@H]1C[C@@H]2c3cc(NC(=O)Nc4ccccc4)ccc3O[C@@H]2[C@@H](CO)O1)NCc1ccccc1`, for which the activity change, negative = inhibition came out at 42.6% [at 30 µM].
`O=C(C[C@H]1C[C@H]2c3cc(NC(=O)C4CCC4)ccc3O[C@H]2[C@@H](CO)O1)NCc1ccc2c(c1)OCO2`: the activity change, negative = inhibition came out at 38.8% [at 30 µM].
On to `O=C(C[C@H]1C[C@H]2c3cc(NC(=O)Cc4ccncc4)ccc3O[C@H]2[C@@H](CO)O1)NCc1ccncc1`, for which the activity change, negative = inhibition was determined as 20.8%.
The same measure for `O=C(C[C@@H]1C[C@@H]2c3cc(NC(=O)c4ccc5c(c4)OCO5)ccc3O[C@@H]2[C@@H](CO)O1)NCc1ccc(Oc2ccccc2)cc1`: 0.613% [at 16 µM].
